CYP2C9 activ: activators of human CYP2C9; recombinant CYP2C9, luciferin-H conversion, luminescence; hits give high values; factor 1 = untreated enzyme, 0 = blocked; activation factor at 5 µM; actives 1.4% (n = 96,000);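 active means activation factor of 2 or more for CYP2C9 at a 5 µM dose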;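 further: 0 = sulfaphenazole-blocked wells and 1 = vehicle-only wells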
Target sequence (P11712 whole entry, looked up): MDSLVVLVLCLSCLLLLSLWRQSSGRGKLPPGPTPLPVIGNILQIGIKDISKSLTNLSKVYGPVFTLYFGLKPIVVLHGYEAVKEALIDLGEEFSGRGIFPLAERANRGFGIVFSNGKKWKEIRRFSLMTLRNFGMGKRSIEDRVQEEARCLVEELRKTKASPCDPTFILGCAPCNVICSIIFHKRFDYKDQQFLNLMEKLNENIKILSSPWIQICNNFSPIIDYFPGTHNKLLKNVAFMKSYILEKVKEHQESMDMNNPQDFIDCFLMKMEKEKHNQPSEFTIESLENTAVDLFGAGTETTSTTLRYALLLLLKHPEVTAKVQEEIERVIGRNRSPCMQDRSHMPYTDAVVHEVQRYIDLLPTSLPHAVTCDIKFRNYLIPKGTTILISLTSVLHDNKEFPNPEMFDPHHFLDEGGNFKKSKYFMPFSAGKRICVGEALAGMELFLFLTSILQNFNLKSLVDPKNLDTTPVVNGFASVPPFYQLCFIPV
CYP2C19 inh: blocks human cytochrome P450 2C19; inhibition, % at 5 µM; CYP2C19 Supersomes, luciferin-H EGE luminescence, 30 min; P33261; actives 21% (n = 96,000); AID 778;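 active means CYP2C19 inhibition above a set limit at 5 µM in the primary screen, cut at about 50% in these data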;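 further: plate controls were negative control wells for no effect and 2.5 mM tranylcypromine positive control for full effect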
CYP2C19 activ: cytochrome P450 2C19 (human) activation | activation factor at 5 µM | 96,000 tested, under 10 active | P33261 | recombinant CYP2C19, luciferin-H EGE luminescence; hits give high values; 0 = fully inhibited enzyme, 1 = untreated enzyme;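 active means activation factor of at least 2 at 5 µM in the primary screen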;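 further: 0 = wells with 2.5 mM tranylcypromine and 1 = vehicle-only wells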
CYP2C9 inhib: blocks human cytochrome P450 2C9; P11712; CYP2C9 Supersomes, luciferin-H conversion, luminescence; inhibition, % at 5 µM; actives 20% (n = 96,000);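 active means blocking of liver enzyme CYP2C9 beyond about 50% at 5 µM, limit read from the data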
PLAP act: activates human placental alkaline phosphatase; P05187; purified PLAP enzyme, luminescent substrate read-out; hits give high values; activation fold at 20 µM; actives 1.2% (n = 96,000); AID 696; in the data active means activation fold above about 2
Starred values were filed as active, the others as inactive. An excerpt weighted towards active compounds, which were near 31% of everything screened.

Results for O=c1oc(-c2ccccc2Cl)nc2ccsc12 ?
CYP2C9 activ: 0.9; CYP2C19 inh: 77*; CYP2C19 activ: 0.2; CYP2C9 inhib: 14; PLAP act: 0.8

Results for COc1cc2c(C#N)c(N3CCN(c4ccccc4OC)CC3)nc(N)c2c(N)n1 ?
CYP2C9 activ: 0.3; CYP2C19 inh: 100*; CYP2C19 activ: 0; CYP2C9 inhib: 68*; PLAP act: 1.8

What do the screens show for `CCCCC1CCC(C(=O)NCc2ccc3c(c2)OCO3)CC1` (centres undefined)?
CYP2C9 activ: 0.6; CYP2C19 inh: 12; CYP2C19 activ: 0.9; CYP2C9 inhib: 39; PLAP act: 0.8

What do the screens show for `CC(C)CC(=O)N1CCN(Cc2cccc(F)c2)CC1`?
CYP2C9 activ: 1; CYP2C19 inh: 59*; CYP2C19 activ: 0.4; CYP2C9 inhib: -4; PLAP act: 1

Results for CCn1c(Sc2nc(C)nc3scc(-c4cccs4)c23)n[nH]c1=O ?
CYP2C9 activ: 0.4; CYP2C19 inh: 57*; CYP2C19 activ: 0.4; CYP2C9 inhib: 58*; PLAP act: 1.6

What do the screens show for `Cc1cccc(OCC(=O)Nc2ccc(S(=O)(=O)N3CCCC3)cc2)c1`?
CYP2C9 activ: 0.5; CYP2C19 inh: 21; CYP2C19 activ: 0.8; CYP2C9 inhib: 47; PLAP act: 1.2

Results for CCN(CC)CCCNC(=O)c1sc2nc(-c3ccc(F)cc3)cn2c1C ?
CYP2C9 activ: 1; CYP2C19 inh: -6; CYP2C19 activ: 1.1; CYP2C9 inhib: -4; PLAP act: 1.5

Results for CCc1nnc(NCn2nc(C)cc2C)s1 ?
CYP2C9 activ: 1; CYP2C19 inh: 18; CYP2C19 activ: 0.8; CYP2C9 inhib: 2; PLAP act: 1.1

Results for CCOC(=O)COc1c(OC)cc(Cl)cc1C1Nc2ccccc2C(=O)N1c1ccccc1 (centres undefined) ?
CYP2C9 activ: 0; CYP2C19 inh: 95*; CYP2C19 activ: 0; CYP2C9 inhib: 98*; PLAP act: 1.4

Results for N#CCC(CNc1ncc(C(F)(F)F)cc1Cl)OC(=O)c1ccc(Cl)cc1 (centres undefined) ?
CYP2C9 activ: 1.1; CYP2C19 inh: 84*; CYP2C19 activ: 0.2; CYP2C9 inhib: -9; PLAP act: 1

What do the screens show for `COc1nnc(-c2ccc(N3CCOCC3)c(NC(C)=O)c2)c2ccccc12`?
CYP2C9 activ: 0.6; CYP2C19 inh: -1; CYP2C19 activ: 1; CYP2C9 inhib: 36; PLAP act: 1.5

How did CCOC(=O)N1CCN(S(=O)(=O)c2ccc(OC)c3ccccc23)CC1 do in these assays?
CYP2C9 activ: 1.2; CYP2C19 inh: 40; CYP2C19 activ: 0.6; CYP2C9 inhib: -22; PLAP act: 1.4

What do the screens show for `CC(NC(=O)C1CCC1)c1ccc2c(c1)OCO2` (centres undefined)?
CYP2C9 activ: 0.7; CYP2C19 inh: 51*; CYP2C19 activ: 0.5; CYP2C9 inhib: 30; PLAP act: 1

What do the screens show for `Cc1nc(-c2coc3c(CN(C)C)c(O)ccc3c2=O)cs1`?
CYP2C9 activ: 0.9; CYP2C19 inh: 3; CYP2C19 activ: 1; CYP2C9 inhib: 5; PLAP act: 1.1

Results for CCOC(=O)c1c(N)sc(C(N)=O)c1C ?
CYP2C9 activ: 0.8; CYP2C19 inh: 7; CYP2C19 activ: 0.9; CYP2C9 inhib: 21; PLAP act: 1

Results for CCOC(=O)C1=C(C)NC(=O)C1(NC(=O)c1cccnc1)C(F)(F)F (centres undefined) ?
CYP2C9 activ: 1.2; CYP2C19 inh: -2; CYP2C19 activ: 1; CYP2C9 inhib: -16; PLAP act: 1

What do the screens show for `COc1ccc(OC)c2sc(NC(=O)C(C)C)nc12`?
CYP2C9 activ: 0.3; CYP2C19 inh: 46; CYP2C19 activ: 0.5; CYP2C9 inhib: 70*; PLAP act: 1.4

Results for CC(=O)c1sc(N)c(C(=O)OC(C)C)c1C ?
CYP2C9 activ: 0.6; CYP2C19 inh: 80*; CYP2C19 activ: 0.2; CYP2C9 inhib: 45; PLAP act: 1

What do the screens show for `CCCNc1nc2c(c(=O)[nH]c(=O)n2C)n1CCC(C)C`?
CYP2C9 activ: 0.5; CYP2C19 inh: 10; CYP2C19 activ: 0.9; CYP2C9 inhib: 49; PLAP act: 0.8

What do the screens show for `CC(C)N(C(=O)CSc1nnc(-c2cc3ccccc3cc2O)n1Cc1ccco1)C(C)C`?
CYP2C9 activ: 0.4; CYP2C19 inh: 37; CYP2C19 activ: 0.6; CYP2C9 inhib: 62*; PLAP act: 1.5

Screens (PubChem BioAssay)
